Screening data as filed in PubChem.
sEH act = increases human soluble epoxide hydrolase activity. P34913. purified human sEH enzymatic activity, activator screen. activation, % at 2 µM. 91,000 compounds, 0.04% hits; in the data active = activation above about 37%
sEH inhibitor = soluble epoxide hydrolase (human) inhibition; inhibition, % at 2 µM; recombinant human sEH enzymatic activity assay; AID 707; 91,000 compounds, 0.34% hits; P34913; in the data active = inhibition above about 80%
PostGolgi yeast = growth inhibition of a yeast mutant, post-Golgi transport screen; post-Golgi transport phenotypic cell assay; inhibition, % at 10 µM; 98,000 compounds, 0.9% hits;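 also: yeast cells grown in 1536-well plates; yeast grown about 18 h at 30C before absorbance read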
Cav3 T inh = inhibitors of human Cav3.2 T-type calcium channel; Cav3.2-expressing cells, Fluo-4 calcium fluorescence FDSS; active compounds read low; B-score at 10 µM; 100,000 compounds, 4% hits; AID 449739;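 active = single-dose well whose peak fluorescence ratio is a statistical outlier from its plate by either plate-standardised score or position-corrected B-score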
Target sequence (O95180 whole entry, looked up): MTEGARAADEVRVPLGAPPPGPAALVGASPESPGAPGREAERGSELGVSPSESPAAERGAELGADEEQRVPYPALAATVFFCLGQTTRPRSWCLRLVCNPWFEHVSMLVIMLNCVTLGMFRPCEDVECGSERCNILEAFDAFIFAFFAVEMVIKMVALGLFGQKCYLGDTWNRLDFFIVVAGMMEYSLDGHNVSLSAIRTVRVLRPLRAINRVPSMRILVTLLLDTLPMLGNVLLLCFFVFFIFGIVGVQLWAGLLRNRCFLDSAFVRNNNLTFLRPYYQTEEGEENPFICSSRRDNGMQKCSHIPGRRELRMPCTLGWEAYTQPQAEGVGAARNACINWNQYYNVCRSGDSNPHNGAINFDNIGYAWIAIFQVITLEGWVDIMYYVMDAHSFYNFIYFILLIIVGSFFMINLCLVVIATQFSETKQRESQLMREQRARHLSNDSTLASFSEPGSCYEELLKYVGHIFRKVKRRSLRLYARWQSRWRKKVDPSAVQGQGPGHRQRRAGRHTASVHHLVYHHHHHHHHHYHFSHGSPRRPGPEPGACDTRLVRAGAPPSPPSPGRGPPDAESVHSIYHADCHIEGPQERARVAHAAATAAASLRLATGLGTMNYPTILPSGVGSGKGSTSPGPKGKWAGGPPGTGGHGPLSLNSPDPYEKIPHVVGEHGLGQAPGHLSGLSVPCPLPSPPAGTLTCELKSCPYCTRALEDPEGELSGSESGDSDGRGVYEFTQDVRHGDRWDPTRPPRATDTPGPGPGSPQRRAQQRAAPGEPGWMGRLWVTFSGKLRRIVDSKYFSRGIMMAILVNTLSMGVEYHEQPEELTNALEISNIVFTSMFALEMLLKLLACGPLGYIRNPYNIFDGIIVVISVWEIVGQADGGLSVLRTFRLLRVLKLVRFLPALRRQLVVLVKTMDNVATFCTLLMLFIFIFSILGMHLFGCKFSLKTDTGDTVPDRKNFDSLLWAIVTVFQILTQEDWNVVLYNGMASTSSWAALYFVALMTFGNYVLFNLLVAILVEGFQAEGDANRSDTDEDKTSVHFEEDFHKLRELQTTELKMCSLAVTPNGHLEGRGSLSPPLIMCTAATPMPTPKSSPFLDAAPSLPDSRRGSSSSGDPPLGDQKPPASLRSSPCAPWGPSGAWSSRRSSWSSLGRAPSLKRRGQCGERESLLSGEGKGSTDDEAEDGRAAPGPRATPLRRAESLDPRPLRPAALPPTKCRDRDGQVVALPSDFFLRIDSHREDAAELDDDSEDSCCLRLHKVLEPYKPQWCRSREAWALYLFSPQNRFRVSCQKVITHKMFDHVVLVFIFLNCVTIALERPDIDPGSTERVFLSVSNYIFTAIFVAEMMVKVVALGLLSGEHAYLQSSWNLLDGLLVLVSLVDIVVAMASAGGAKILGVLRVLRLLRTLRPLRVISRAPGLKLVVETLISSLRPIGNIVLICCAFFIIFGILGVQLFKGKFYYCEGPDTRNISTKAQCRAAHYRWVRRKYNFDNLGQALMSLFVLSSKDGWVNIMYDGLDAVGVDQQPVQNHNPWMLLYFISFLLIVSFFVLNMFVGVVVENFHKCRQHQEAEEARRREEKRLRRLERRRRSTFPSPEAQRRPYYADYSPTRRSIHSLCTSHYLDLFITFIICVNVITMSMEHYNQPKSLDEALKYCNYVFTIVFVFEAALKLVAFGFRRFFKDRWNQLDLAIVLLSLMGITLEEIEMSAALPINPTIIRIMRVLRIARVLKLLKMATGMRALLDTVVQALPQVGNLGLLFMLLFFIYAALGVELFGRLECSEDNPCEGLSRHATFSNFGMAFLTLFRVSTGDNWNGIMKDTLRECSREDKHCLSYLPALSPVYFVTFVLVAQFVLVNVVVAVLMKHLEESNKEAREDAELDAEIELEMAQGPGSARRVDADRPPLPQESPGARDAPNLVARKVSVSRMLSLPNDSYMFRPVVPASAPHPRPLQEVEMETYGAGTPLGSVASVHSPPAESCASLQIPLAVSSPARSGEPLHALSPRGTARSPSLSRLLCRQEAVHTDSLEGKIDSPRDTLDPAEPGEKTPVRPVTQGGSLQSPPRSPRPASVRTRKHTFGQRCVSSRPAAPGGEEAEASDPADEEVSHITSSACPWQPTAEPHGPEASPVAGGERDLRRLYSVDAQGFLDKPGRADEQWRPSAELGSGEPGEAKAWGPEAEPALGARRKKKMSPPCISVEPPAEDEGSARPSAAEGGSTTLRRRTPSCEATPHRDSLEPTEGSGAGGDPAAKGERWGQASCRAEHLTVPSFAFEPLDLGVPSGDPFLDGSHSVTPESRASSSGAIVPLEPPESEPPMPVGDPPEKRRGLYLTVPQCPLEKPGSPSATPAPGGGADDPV
PostGolgi ctrl = yeast control strain growth, post-Golgi counter-screen; efflux-deficient yeast background strain, growth absorbance A615, 16 h; inhibition, % at 10 µM; 98,000 compounds, 5% hits
Active calls of the source: *; . = no result given. Sampled rows, rich in hits. Any-hit rate of the full collection: about 7.8%. Rule as the data show it, unless noted: active = inhibition above about 30%; inactive = the rest.

SMILES | sEH act | sEH inhibitor | PostGolgi yeast | Cav3 T inh | PostGolgi ctrl
Cc1[nH]c2c(Br)cccc2c1[C@H]1[C@@H](CC#N)C1(C)C | 9.7 | -5.8 | -3.6 | -1.08 | 39.2*
CC(C)C[C@H](NC(=O)OC(C)(C)C)c1nnc(SCC(=O)Nc2ccc(Br)cc2)o1 | 11.3 | -13.2 | -6.9 | -6.48* | 5.7
CCn1nccc1C(=O)Nc1ccc(Cl)cn1 | 3.3 | -1.3 | -9.6 | -0.203 | 1.0
COc1ccc(CC(=O)Nc2nnc(C)s2)cc1 | 9.0 | -11.0 | 0.6 | 0.315 | 5.7
CCC1(CC)Cc2ccccc2-c2nc(CN3CCOCC3)[nH]c(=O)c21 | 13.3 | -12.0 | -6.9 | -0.676 | 12.0
Cc1ccc(C2CC(=O)NC(SCc3ccccc3)=C2C#N)cc1 (stereo not given) | 5.9 | -0.2 | . | -2.46 | .
CCN1C(=O)NC(c2cc(Br)ccc2OC)C(C(=O)OC)=C1C (stereo not given) | -3.3 | 5.5 | 2.9 | -0.0759 | 12.7
O=C(Nc1ccn(Cc2ccccc2F)n1)c1ccc(COc2cccc(Br)c2)cc1 | -19.1 | 20.7 | -8.6 | -7.33* | 8.0
CCOCCOCCC(C(=O)OCC)P(=O)(c1ccccc1)c1ccccc1 (stereo not given) | 1.4 | -5.0 | -1.4 | 0.171 | 7.6
COc1cccc(NC(=S)NCCC(c2ccccc2)c2ccccc2)c1 | -65.5 | 66.6 | -11.7 | -6.92* | 16.4
CCCCn1ccnc1C(=O)c1cccc(S(=O)(=O)N2CC(C)CC(C)C2)c1 (stereo not given) | -6.2 | 6.9 | -8.5 | -3.67 | 10.4
Nc1c(C(O)(C(F)(F)F)C(F)(F)F)cc(C(O)(C(F)(F)F)C(F)(F)F)c2ccccc12 | 3.2 | -4.5 | . | -0.0405 | .
O=C(CSc1nnc(-c2cccs2)n1Cc1ccccc1)NCc1ccc2c(c1)OCO2 | 2.6 | -1.2 | -1.3 | -4.74* | 6.2
COc1ccc(Cc2nc(C(=O)Nc3ccc(Cl)cc3)cs2)cc1 | -19.8 | 20.0 | 19.2 | 0.257 | 38.2*
COCCn1c(N)c(C(=O)NCC2CCCO2)c2nc3ccccc3nc21 (stereo not given) | . | . | 3.1 | -2.59 | 8.0
COc1ccc(C2CCCN2C(=O)Nc2ccc(Cl)cc2)cc1OC (stereo not given) | -95.1 | 95.0* | 4.0 | -1.32 | 23.7
Cc1ccc(Cn2c(N3CCCCCC3)nc3c2c(=O)[nH]c(=O)n3C)cc1 | -12.4 | 12.3 | 5.9 | . | 43.4*
COc1ccc(-c2c(-c3ccsc3)oc3ccc(N4CCOCC4)cc23)cc1 | . | . | . | 0.33 | .
COc1ccc(Cl)cc1-c1n[nH]c(=S)n1C1CCCCC1 | 0.1 | -4.5 | -0.8 | -5* | 17.8
O=C(N/N=C/c1ccc(Cl)cc1)c1sccc1OCc1ccc(F)cc1 | . | . | 5.0 | -0.268 | 27.3
O=C(c1cc2n(n1)C(C(F)(F)F)CC(c1ccco1)N2)N1CCc2ccccc2C1 (stereo not given) | -1.3 | 4.7 | 0.9 | -3.7* | 26.4
O=C1CC(c2cccc([N+](=O)[O-])c2)c2ccc3ccccc3c2N1 (stereo not given) | -1.1 | 3.3 | 9.3 | -1.49 | 53.9*
CC[C@@]1(O)C(=O)OCc2c1cc1n(c2=O)Cc2cc3c(CN(C)C)c(O)ccc3nc2-1 | . | . | . | -6.28* | .
CCOC(=O)N1CCN(C(=O)CCCOc2ccccc2)CC1 | 1.4 | 2.1 | 6.1 | 0.0153 | 0.3
C=CCNc1nc(-c2ccccc2)c(C(=O)OCC)cc1C#N | 2.6 | -3.0 | 0.6 | -4.39* | 20.1
SMILES | sEH act | sEH inhibitor | PostGolgi yeast | Cav3 T inh | PostGolgi ctrl
COc1ccc(-c2[nH]c(-c3ccc(C(=O)O)cc3)nc2-c2ccccc2)cc1 | 13.6 | -12.9 | -2.9 | 1.38 | 29.2
Cc1cc(NCc2ccccc2)nc(-c2ccccc2O)n1 | . | . | -11.1 | -0.815 | 56.8*
CCCC(=O)Nc1ccccc1-c1nnc(SC)[nH]c1=O | -10.1 | 9.3 | 5.2 | 0.372 | 2.8
CCN1CCN(C(=O)c2ccc3c(c2)N(Cc2ccc(F)cc2)C(=O)c2ccccc2S3=O)CC1 (stereo not given) | -1.4 | 1.1 | 3.5 | -7.15* | 0.1
Cc1cccc(N2CCN(C(=O)C(NS(=O)(=O)c3cccs3)c3ccccc3)CC2)c1C (stereo not given) | -4.6 | 6.5 | -3.8 | -2.74 | 39.9*
O=S(=O)(c1ccc2c(c1)C(=NO)c1cc(S(=O)(=O)N3CCCCC3)ccc1-2)N1CCCCC1 | 17.7 | -19.6 | -2.7 | -6.43* | 17.2
O=C(Nc1ccn(Cc2ccccc2F)n1)c1ccc(COc2ccccc2Cl)cc1 | 8.2 | -6.1 | -10.8 | . | 14.2
Cc1csc(SCC(=O)NC23CC4CC(CC(C4)C2)C3)n1 | 24.1 | -21.4 | 2.7 | -0.341 | 9.4
COc1ccc(C#Cc2c(-c3ccsc3)oc3ccc(-c4cc(OC)c(OC)c(OC)c4)cc23)cc1 | . | . | . | -0.307 | .
Cn1c(=O)c2c(nc(N3CCN(c4ccccn4)CC3)n2Cc2ccccc2Cl)n(C)c1=O | -5.9 | 8.4 | -1.1 | 0.722 | 33.0*
